In PubChem BioAssay (NCATS):
Values joined by “and” are separate entries in the source; they are usually repeats but may differ in a detail not shown here. Equal values may be shown once. Records with an inconclusive call do not appear. Active and inactive are the calls of the source. Unless noted, the call rests on the fitted dose curve; in most records, active means well fitted curve in the direction sought with a large enough effect; inconclusive means small, poorly fitted or top-dose-only effect, or another doubt; inactive means no such curve, though single readings can be large; an effect the other way counts as inactive or inconclusive.

Key:
[1] = biological target: Calcium and integrin-binding protein 1 (Homo sapiens) (UniProt Q99828); test: Primary qHTS for Identification of Calcium Integrin Binding Protein 1 (CIB1) Competitor (AID 1508620);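 further: GST tagged CIB1 binding a fluorescein labelled alphaIIb integrin peptide tracer; top concentration of the series differs between compounds; on the % scale 0 is the no-effect control and ±100 the full control effect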
Outline: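 CIB1-GST (1 uM final) and compound incubated 15 min at room temperature before adding FITC-alphaIIb peptide tracer (100 nM final). Competition for binding read by fluorescence polarization (ex 480, em 540) after another 15 min at room temperature.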

[2] = Primary qHTS for inhibitors of nuclear receptor binding SET domain protein 2 (NSD2) in an isogenic RCH-ACV NSD2 p.E1099K mutant (9B) (AID 1645876); further: nearly all actives have a fitted effect of over 70% in size; further: potency means the concentration at half of the fitted maximal effect; on activity change, negative = viability loss: on the % scale 0 is the no-effect control and ±100 the full control effect
[3] = Primary qHTS for inhibitors of nuclear receptor binding SET domain protein 2 (NSD2) in an RCH-ACV wild type WT cells (2C) (AID 1645877); further: nearly all actives have a fitted effect of over 70% in size; further: potency means the concentration at half of the fitted maximal effect
[4] = biological target: Catechol O-methyltransferase (Homo sapiens) (UniProt P21964); test: Confirmatory Screen for Target Class Profiling of Small Molecule Inhibitors of Methyltransferases (AID 1745852; calls by dose curve; further: potency means the concentration at half of the fitted maximal effect; on activity change, negative = inhibition: on the % scale 0 is the no-effect control and ±100 the full control effect); conditions: MTase-Glo luminescence, SAH detection, recombinant enzyme; measured here: COMT max response; stronger effect = lower value
[5] = biological target: Guanidinoacetate N-methyltransferase (Homo sapiens) (UniProt Q14353); test: as above; conditions: activity change, negative = inhibition: at 57.3 µM (top of the series) unless noted
[6] = biological target: Nicotinamide N-methyltransferase (Homo sapiens) (UniProt P40261); test: as above; conditions: MTase-Glo luminescence, SAH detection, recombinant enzyme; measured here: NNMT max response; stronger effect = lower value
[7] = biological target: Phenylethanolamine N-methyltransferase (Homo sapiens) (UniProt P11086); test: as above; conditions: MTase-Glo luminescence, SAH detection, recombinant enzyme; measured here: PNMT max response; stronger effect = lower value
Sequence of Phenylethanolamine N-methyltransferase (Homo sapiens) (P11086 whole entry, looked up): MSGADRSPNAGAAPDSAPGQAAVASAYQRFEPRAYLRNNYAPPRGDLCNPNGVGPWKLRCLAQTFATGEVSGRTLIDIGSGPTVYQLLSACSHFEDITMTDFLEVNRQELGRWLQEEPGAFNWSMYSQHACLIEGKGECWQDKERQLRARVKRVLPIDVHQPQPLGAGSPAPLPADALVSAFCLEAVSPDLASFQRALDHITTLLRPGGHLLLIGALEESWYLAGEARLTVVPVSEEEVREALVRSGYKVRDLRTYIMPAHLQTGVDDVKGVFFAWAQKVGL

Sequence of Catechol O-methyltransferase (Homo sapiens) (P21964 whole entry, looked up): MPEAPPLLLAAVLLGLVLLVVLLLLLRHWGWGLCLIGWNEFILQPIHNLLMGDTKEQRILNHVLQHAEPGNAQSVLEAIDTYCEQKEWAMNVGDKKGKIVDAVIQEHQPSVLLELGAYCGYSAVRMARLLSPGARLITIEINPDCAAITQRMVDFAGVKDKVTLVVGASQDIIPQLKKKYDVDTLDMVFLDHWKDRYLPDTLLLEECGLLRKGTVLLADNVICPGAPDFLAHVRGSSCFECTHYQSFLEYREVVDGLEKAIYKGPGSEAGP
Sequence of Nicotinamide N-methyltransferase (Homo sapiens) (P40261 whole entry, looked up): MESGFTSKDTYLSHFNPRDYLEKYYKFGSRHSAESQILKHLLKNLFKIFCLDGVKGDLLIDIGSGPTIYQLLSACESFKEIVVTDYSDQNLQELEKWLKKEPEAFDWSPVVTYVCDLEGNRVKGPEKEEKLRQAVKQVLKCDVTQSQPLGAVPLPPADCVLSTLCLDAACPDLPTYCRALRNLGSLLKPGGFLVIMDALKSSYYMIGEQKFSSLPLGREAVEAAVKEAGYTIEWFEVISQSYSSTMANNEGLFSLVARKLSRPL
Sequence of Calcium and integrin-binding protein 1 (Homo sapiens) (Q99828 whole entry, looked up): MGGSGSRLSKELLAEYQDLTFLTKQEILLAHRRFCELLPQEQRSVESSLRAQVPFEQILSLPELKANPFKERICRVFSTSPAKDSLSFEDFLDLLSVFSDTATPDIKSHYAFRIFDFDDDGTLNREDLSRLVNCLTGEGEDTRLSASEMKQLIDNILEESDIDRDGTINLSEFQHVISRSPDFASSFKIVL

In the case of `CC[C@H]1OC(=O)[C@H](C)[C@@H](O[C@H]2C[C@@](C)(OC)[C@@H](O)[C@H](C)O2)[C@H](C)[C@@H](O[C@@H]2O[C@H](C)C[C@H](N(C)C)[C@H]2O)[C@](C)(O)C[C@@H](C)C(=O)[C@H](C)[C@H]2OC(=O)O[C@@]21C`, the Potency [1] is reported as “inactive”, the Potency [2] is reported as “inactive” and the Potency [3] is reported as “inactive”.

In the case of `COc1ccc(CCO[C@@H]2O[C@H](CO[C@@H]3OC[C@H](O)[C@H](O)[C@H]3O)[C@@H](O)[C@H](O)[C@H]2O)cc1`, the Potency [1] is reported as “inactive”, the Potency [2] is reported as “inactive” and the Potency [3] is reported as “inactive”. It also gave an activity [4] of -55.1%, an activity change, negative = inhibition [5] of 2.09% [at 29.8 µM] and an activity [6] of 1.01%. For the same compound, the activity [7] was 1.06%.

For `C/C1=C\[C@H]2OC(=O)[C@@H](C)[C@@H]2CC/C(C(=O)O)=C/CC1`, the Potency [1] was “inactive”, the Potency [2] was “inactive” and the Potency [3] was “inactive”.

In the case of `CC(=O)O[C@@H]1C[C@@H](OC(C)=O)C(C)(C)/C=C/[C@H](C)[C@H](OC(C)=O)[C@@]2(O)C[C@H](C)[C@H](OC(=O)c3ccccc3)[C@@H]2/C=C/1C`, the Potency [1] is reported as “inactive”, the Potency [2] is reported as “inactive” and the Potency [3] is reported as “inactive”.

For `CC1=C(C)C(=O)OC(C(C)C2CCC3C4C5OC5C5(O)CC(OC6OC(CO)C(OC7OC(C)C(O)C(O)C7O)C(O)C6O)CC(O)C5(C)C4CCC23C)C1` (configuration not stated), the Potency [1] was “inactive”, the Potency [2] was “inactive” and the Potency [3] was “inactive”.

With `O=C(O)c1ccc(CN2CCC(CN[C@@H]3C[C@H]3c3ccccc3)CC2)cc1` the Potency [1] was “inactive”, the Potency [2] was “inactive” and the Potency [3] was “inactive”. The activity [4] was 4.43%, the activity change, negative = inhibition [5] was -0.127% and the activity [6] was -0.425%. For the same compound, the activity [7] was 5.38%.

With `COc1ncc(Nc2ncc([C@@H](C)N3CCN(S(C)(=O)=O)CC3)cc2-c2nc(C)nc(N)n2)cc1F` the Potency [1] was “inactive”, the Potency [2] was 0.0052 µM (active) and the Potency [3] was 0.0205 µM (active).

In the case of `CCCCC1CCN(CCCC(=O)c2ccccc2C)CC1`, the Potency [1] is reported as “inactive”, the Potency [2] is reported as 20.5 µM (active) and the Potency [3] is reported as 16.3 µM (active).

For `C[C@]12C[C@@H](O)[C@@H]3C[C@@]1(O[C@@H]1O[C@H](CO)[C@@H](O)[C@H](O)[C@H]1O)[C@]3(COC(=O)c1ccccc1)C(=O)O2`, the Potency [1] was “inactive”, the Potency [2] was “inactive” and the Potency [3] was “inactive”. For the same compound, the activity [4] was -66.1%, the activity change, negative = inhibition [5] was 0.459% [at 29.8 µM] and the activity [6] was 0%. It also gave an activity [7] of 6.78%.

With `CC(C)c1c2cc(-c3ccnc(NC4CCC(NC5CCOCC5)CC4)n3)ccc2nn1C` (configuration not stated) the Potency [1] was “inactive”, the Potency [2] was 163 nM (active) and 148 nM (active) and the Potency [3] was 129 nM (active) and 93.4 nM (active). For the same compound, the activity [4] was -27.8%, the Potency [5] was 38.3 µM (active) and the activity [6] was -14.6%. It also gave an activity [7] of -25.7%.

With `CC(=O)c1ccc(O[C@@H]2O[C@H](CO)[C@@H](O)[C@H](O)[C@H]2O)cc1` the Potency [1] was “inactive”, the Potency [2] was “inactive” and the Potency [3] was “inactive”.

With `CC1(C)CCCC2(C)C1C(O)C=C(CO)C2(O)CO` (configuration not stated) the Potency [1] was “inactive”, the Potency [2] was “inactive” and the Potency [3] was “inactive”.

In the case of `C/C=C/c1cc(OC)c2c(c1)[C@@H](C)[C@@H](c1ccc(O)c(OC)c1)O2`, the Potency [1] is reported as “inactive”, the Potency [2] is reported as 8.98 µM (active) and the Potency [3] is reported as 14.2 µM (active). The activity [4] was -61.3%, the activity change, negative = inhibition [5] was -6.75% and the activity [6] was -7.01%. It also gave an activity [7] of -5.03%.

With `CC(=O)OC1CC2C3(C)CCC(OC(=O)CC(=O)O)C(C)(C)C3CCC2(C)C2(C)CCC(C3(C)CCC(=O)O3)C12` (configuration not stated) the Potency [1] was “inactive”, the Potency [2] was “inactive” and the Potency [3] was “inactive”.

For `Cc1c(C(=O)N2CCOc3ccc(-c4ccc(N)nc4)cc3C2)ccc(S(C)(=O)=O)c1F`, the Potency [1] was “inactive”, the Potency [2] was 817 nM (active) and 1.32 µM (active) and the Potency [3] was 1.83 µM (active) and 3.32 µM (active).

With `COC(=O)C1=C2Nc3ccccc3C23CCN2CCCC(C(C)O)(C1)C23` (configuration not stated) the Potency [1] was “inactive”, the Potency [2] was “inactive” and the Potency [3] was “inactive”. The activity [4] was -1.85%, the activity change, negative = inhibition [5] was 0% and the activity [6] was 2.66%. The activity [7] was -1.29%.

In the case of `C[C@@H]1O[C@@H](O[C@H]2[C@H](O)[C@@H](O)[C@H](OC[C@H]3O[C@@H](OC(=O)[C@]45CCC(C)(C)C[C@H]4C4=CCC6[C@@]7(C)CC[C@H](O[C@@H]8OC[C@H](O)[C@H](O[C@@H]9O[C@H](CO)[C@@H](O)[C@H](O)[C@H]9O)[C@H]8O)[C@@](C)(CO)C7CC[C@@]6(C)[C@]4(C)CC5)[C@H](O)[C@@H](O)[C@@H]3O)O[C@@H]2CO)[C@H](O)[C@H](O)[C@H]1O` (some centres not stated), the activity change, negative = inhibition [1] is reported as 1.27% [at 12.4 µM] (inactive), the activity change, negative = viability loss [2] is reported as 0.607% [at 9.23 µM] (inactive) and the outcome [3] is reported as “inactive [at 9.23 µM]”.

In the case of `CCN(CC)c1ccc2c(O)c(C=Nc3ccc(CC(=O)O)c(-c4c5c(nc6ccccc46)CCC(C(=O)NN)C5)c3)c(=O)oc2c1` (configuration not stated), the Potency [1] is reported as “inactive”, the Potency [2] is reported as 2.9 µM (active) and the Potency [3] is reported as 4.59 µM (active). For the same compound, the activity [4] was -17%, the Potency [5] was 34.1 µM (active) and the activity [6] was -14%. It also gave an activity [7] of -22%.

With `CC1=CC(=O)CC(C)(C)C1CCC(C)O[C@@H]1O[C@H](CO[C@@H]2OC[C@@H](O)[C@H](O)[C@H]2O)[C@@H](O)[C@H](O)[C@H]1O` (some centres not stated) the Potency [1] was “inactive”, the Potency [2] was “inactive” and the Potency [3] was “inactive”. It also gave an activity [4] of -54.5%, an activity change, negative = inhibition [5] of 0% [at 29.8 µM] and an activity [6] of 0.168%. The activity [7] was 0.0687%.

With `CC(=O)c1cc2c(cc1O)OC(C)(C)C=C2` the Potency [1] was “inactive”, the Potency [2] was “inactive” and the Potency [3] was “inactive”.
